{"source": "PubChem BioAssay (NCATS)", "key": {"[1]": {"test_system": "JEG-3", "test": "Primary qHTS to identify gynecologic anti-cancer compounds using libraries of approved drugs and bioactive compounds (AID 1345084); also: nearly all actives have a fitted effect of over 55% in size", "settings": "Gynecologic cancer cell panel viability, ATPlite luminescence, 48 h; series mostly up to 57.5 µM", "outline": "(§1)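 In this quantitative HTS, cell killing is estimated from loss of ATP-dependent luciferase light. Cells see five compound concentrations over a 48 h exposure.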"}, "[2]": {"test_system": "OV90", "test": "Primary qHTS to identify gynecologic anti-cancer compounds using libraries of approved drugs and bioactive compounds (AID 1345084)", "settings": "Gynecologic cancer cell panel viability, ATPlite luminescence, 48 h; series mostly up to 57.5 µM", "outline": "as §1"}, "[3]": {"test_system": "SKOV3", "test": "Primary qHTS to identify gynecologic anti-cancer compounds using libraries of approved drugs and bioactive compounds (AID 1345084)", "settings": "Gynecologic cancer cell panel viability, ATPlite luminescence, 48 h; series mostly up to 57.5 µM", "outline": "as §1"}, "[4]": {"test_system": "Tov-21-G", "test": "Primary qHTS to identify gynecologic anti-cancer compounds using libraries of approved drugs and bioactive compounds (AID 1345084)", "settings": "Gynecologic cancer cell panel viability, ATPlite luminescence, 48 h; series mostly up to 57.5 µM", "outline": "as §1"}, "[5]": {"test_system": "Tov112D", "test": "Primary qHTS to identify gynecologic anti-cancer compounds using libraries of approved drugs and bioactive compounds (AID 1345084)", "settings": "Gynecologic cancer cell panel viability, ATPlite luminescence, 48 h; series mostly up to 57.5 µM", "outline": "as §1"}, "[6]": {"test_system": "PA-1", "test": "Primary qHTS to identify gynecologic anti-cancer compounds using libraries of approved drugs and bioactive compounds (AID 1345084)", "settings": "Gynecologic cancer cell panel viability, ATPlite luminescence, 48 h; series mostly up to 57.5 µM", "outline": "as §1"}, "[7]": {"test": "Drug repurposing screens with cells derived from glioblastoma tumor samples (AID 1345199)", "settings": "GBM patient neurospheres viability, ATP luminescence, 48 h", "outline": "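Primary testing used CD133+ neurospheres from four GBM patients, seven concentrations, 48 h exposure and ATP-based viability; confirmation added three slower-growing patient lines.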"}, "[8]": {"settings": "at 46.1 µM (top of the series), tumour line C"}}, "note": "Records with an inconclusive call do not appear. Where a call stands in place of a potency, no number is given. Unmarked numbers belong to inactive results. The source made the active and inactive calls. Calls follow the shape of the dose curve; as a rule, active = well fitted curve in the direction sought with a large enough effect; inconclusive = small, poorly fitted or top-dose-only effect, or another doubt; inactive = no such curve, though single readings can be large; an effect the other way counts as inactive or inconclusive. For activity, negative = cell killing in this document: nearly all actives have a fitted effect of over 40% in size. Potency is read from the fitted curve at half-maximal effect.", "data": [{"smiles": "CC1CCC2(C(=O)OC3OC(CO)C(O)C(O)C3O)CCC3(C)C(=CCC4C5(C)CC(O)C(O)C(C)(C(=O)O)C5CCC43C)C2C1(C)O", "note": "(stereo not drawn)", "values": [{"measurement": "Potency", "setting": "[1]", "value": "inactive"}, {"measurement": "Potency", "setting": "[2]", "value": "inactive"}, {"measurement": "Potency", "setting": "[3]", "value": "inactive"}, {"measurement": "Potency", "setting": "[4]", "value": "inactive"}, {"measurement": "Potency", "setting": "[5]", "value": "inactive"}]}, {"smiles": "COc1ccc2c(c1)OC[C@]1(O)c3cc4c(cc3O[C@H]21)OCO4", "values": [{"measurement": "Potency", "setting": "[1]", "value": "inactive"}, {"measurement": "Potency", "setting": "[2]", "value": "inactive"}, {"measurement": "Potency", "setting": "[3]", "value": "inactive"}, {"measurement": "Potency", "setting": "[4]", "value": "inactive"}, {"measurement": "Potency", "setting": "[5]", "value": "inactive"}]}, {"smiles": "COc1cc2c(Nc3ccc(Cl)c(Cl)c3F)ncnc2cc1OCC1C[C@@H]2CN(C)C[C@@H]2C1", "note": "(stereo partly drawn)", "values": [{"measurement": "Potency", "setting": "[2]", "value": "20 µM (active)"}, {"measurement": "Potency", "setting": "[3]", "value": "14.1 µM (active)"}, {"measurement": "Potency", "setting": "[5]", "value": "17.8 µM (active)"}]}, {"smiles": "O=C(O)C[C@H](O)C[C@H](O)/C=C/c1c(C2CC2)nc2ccccc2c1-c1ccc(F)cc1", "values": [{"measurement": "Potency", "setting": "[1]", "value": "inactive"}, {"measurement": "Potency", "setting": "[6]", "value": "10 µM (active)"}, {"measurement": "Potency", "setting": "[5]", "value": "11.2 µM (active)"}]}, {"smiles": "CN(NC(=O)CC(=O)NN(C)C(=S)c1ccccc1)C(=S)c1ccccc1", "values": [{"measurement": "Potency", "setting": "[1]", "value": "inactive"}, {"measurement": "Potency", "setting": "[4]", "value": "1.12 µM (active)"}, {"measurement": "Potency", "setting": "[5]", "value": "inactive"}]}, {"smiles": "CON(C)C(=O)N1N=C(c2cc(F)ccc2F)S[C@@]1(CCCN)c1ccccc1", "values": [{"measurement": "Potency", "setting": "[2]", "value": "inactive"}, {"measurement": "Potency", "setting": "[3]", "value": "inactive"}]}, {"smiles": "Cc1cc(Nc2ncc(Cl)c(Nc3ccccc3S(=O)(=O)C(C)C)n2)c(OC(C)C)cc1C1CCNCC1", "values": [{"measurement": "Potency", "setting": "[1]", "value": "inactive"}, {"measurement": "Potency", "setting": "[6]", "value": "inactive"}, {"measurement": "Potency", "setting": "[4]", "value": "inactive"}, {"measurement": "Potency", "setting": "[5]", "value": "inactive"}]}, {"smiles": "CC(C)C1(O[C@@H]2O[C@H](CO)[C@@H](O)[C@H](O)[C@H]2O)CC=C(CO)CC1", "note": "(stereo partly drawn)", "values": [{"measurement": "Potency", "setting": "[1]", "value": "inactive"}, {"measurement": "Potency", "setting": "[2]", "value": "inactive"}, {"measurement": "Potency", "setting": "[3]", "value": "inactive"}, {"measurement": "Potency", "setting": "[4]", "value": "inactive"}, {"measurement": "Potency", "setting": "[5]", "value": "inactive"}]}, {"smiles": "O=S(=O)(O)c1ccc2c(N=Nc3ccc(S(=O)(=O)O)c4ccccc34)c(O)c(S(=O)(=O)O)cc2c1", "values": [{"measurement": "activity, negative = cell killing", "setting": "[7]; at 45.9 µM (top of the series), tumour line D", "value": -24.2, "unit": "%"}, {"measurement": "activity, negative = cell killing", "setting": "[7]; [8]", "value": -9.01, "unit": "%"}]}, {"smiles": "C[C@]12C=CC(=O)N[C@@H]1CC[C@@H]1[C@@H]2CC[C@]2(C)[C@@H](C(=O)Nc3cc(C(F)(F)F)ccc3C(F)(F)F)CC[C@@H]12", "values": [{"measurement": "activity, negative = cell killing", "setting": "[7]; [8]", "value": -29.8, "unit": "%"}]}, {"smiles": "Cc1ccc(Sc2cncc3sc(C(N)=O)cc23)cc1", "values": [{"measurement": "Potency", "setting": "[2]", "value": "inactive"}, {"measurement": "Potency", "setting": "[6]", "value": "inactive"}, {"measurement": "Potency", "setting": "[3]", "value": "inactive"}, {"measurement": "Potency", "setting": "[5]", "value": "inactive"}]}, {"smiles": "CC(C)=CCC[C@](C)(O[C@@H]1O[C@H](CO[C@@H]2OC[C@@H](O)[C@H](O)[C@H]2O)[C@@H](O)[C@H](O)[C@H]1O)[C@H]1CC[C@]2(C)[C@@H]1[C@H](O)C[C@@H]1[C@@]3(C)CC[C@H](O[C@@H]4O[C@H](CO)[C@@H](O)[C@H](O)[C@H]4O[C@@H]4O[C@H](CO)[C@@H](O)[C@H](O)[C@H]4O)C(C)(C)[C@@H]3CC[C@]12C", "values": [{"measurement": "Potency", "setting": "[1]", "value": "inactive"}, {"measurement": "Potency", "setting": "[2]", "value": "inactive"}, {"measurement": "Potency", "setting": "[3]", "value": "inactive"}, {"measurement": "Potency", "setting": "[4]", "value": "inactive"}, {"measurement": "Potency", "setting": "[5]", "value": "inactive"}]}, {"smiles": "COc1cc(C(C)=O)ccc1O[C@@H]1O[C@H](CO[C@@H]2O[C@@H](C)[C@H](O)[C@@H](O)[C@H]2O)[C@@H](O)[C@H](O)[C@H]1O", "values": [{"measurement": "Potency", "setting": "[1]", "value": "inactive"}, {"measurement": "Potency", "setting": "[2]", "value": "inactive"}, {"measurement": "Potency", "setting": "[4]", "value": "inactive"}, {"measurement": "Potency", "setting": "[5]", "value": "inactive"}]}, {"smiles": "C=C[C@@]1(C)CC(=O)C2[C@](C)(O1)[C@@H](OC(C)=O)[C@@H](O)[C@H]1C(C)(C)CCC[C@]21C", "note": "(stereo partly drawn)", "values": [{"measurement": "activity change, negative = cytotoxicity", "setting": "[1]", "value": "7.71% [at 11.6 µM]"}, {"measurement": "activity change, negative = cytotoxicity", "setting": "[6]", "value": "5.09% [at 11.6 µM]"}, {"measurement": "activity change, negative = cytotoxicity", "setting": "[4]", "value": "0.473% [at 11.6 µM]"}, {"measurement": "activity change, negative = cytotoxicity", "setting": "[5]", "value": "4.2% [at 11.6 µM]"}]}, {"smiles": "CC(=O)c1cnc2ccc(-c3cc(Cl)c(O)c(Cl)c3)nc2c1NC1CCC(CN(C)C)CC1", "note": "(stereo not drawn)", "values": [{"measurement": "Potency", "setting": "[6]", "value": "0.501 µM (active)"}, {"measurement": "Potency", "setting": "[3]", "value": "0.891 µM (active)"}, {"measurement": "Potency", "setting": "[5]", "value": "0.447 µM (active)"}]}, {"smiles": "Cc1nc2c(-c3cnc(N)nc3)nc(N3CCOCC3)nc2n1C(C)C", "values": [{"measurement": "Potency", "setting": "[2]", "value": "1.12 µM (active)"}, {"measurement": "Potency", "setting": "[6]", "value": "2 µM (active)"}, {"measurement": "Potency", "setting": "[3]", "value": "0.562 µM (active)"}, {"measurement": "Potency", "setting": "[4]", "value": "0.631 µM (active)"}]}, {"smiles": "Cc1cn2c(N)c(Cl)cc(C(=O)NCC3CCN(CC(C)C)CC3)c2n1", "values": [{"measurement": "Potency", "setting": "[1]", "value": "inactive"}, {"measurement": "Potency", "setting": "[6]", "value": "inactive"}, {"measurement": "Potency", "setting": "[3]", "value": "inactive"}, {"measurement": "Potency", "setting": "[4]", "value": "inactive"}, {"measurement": "Potency", "setting": "[5]", "value": "inactive"}]}, {"smiles": "C#C[C@]1(O)CC[C@H]2[C@@H]3CCC4=C/C(=N/O)CC[C@@H]4[C@H]3CC[C@@]21CC", "values": [{"measurement": "Potency", "setting": "[1]", "value": "inactive"}, {"measurement": "Potency", "setting": "[2]", "value": "inactive"}, {"measurement": "Potency", "setting": "[3]", "value": "inactive"}, {"measurement": "Potency", "setting": "[5]", "value": "inactive"}, {"measurement": "activity, negative = cell killing", "setting": "[7]; at 45.9 µM (top of the series), tumour line B", "value": -7.76, "unit": "%"}, {"measurement": "activity, negative = cell killing", "setting": "[7]; [8]", "value": -27.9, "unit": "%"}, {"measurement": "Potency", "setting": "[7]; tumour line A", "value": "12.6 µM (active)"}]}, {"smiles": "O=C(Nc1cccnn1)N1CCC(=Cc2cccc(Oc3ccc(C(F)(F)F)cn3)c2)CC1", "values": [{"measurement": "Potency", "setting": "[1]", "value": "inactive"}, {"measurement": "Potency", "setting": "[4]", "value": "inactive"}, {"measurement": "Potency", "setting": "[5]", "value": "inactive"}]}, {"smiles": "OC[C@H]1O[C@@H](n2cnc3c(NCc4ccc(O)cc4)ncnc32)[C@H](O)[C@@H]1O", "values": [{"measurement": "Potency", "setting": "[2]", "value": "inactive"}, {"measurement": "Potency", "setting": "[6]", "value": "inactive"}, {"measurement": "Potency", "setting": "[3]", "value": "inactive"}]}, {"smiles": "COC(=O)[C@H](OC(C)=O)[C@H]1C(C)(C)C(=O)[C@H]2CC3=C4CC(=O)O[C@@H](c5ccoc5)[C@]4(C)CCC3[C@@]1(C)C2=O", "note": "(stereo partly drawn)", "values": [{"measurement": "Potency", "setting": "[1]", "value": "inactive"}, {"measurement": "Potency", "setting": "[2]", "value": "inactive"}, {"measurement": "Potency", "setting": "[3]", "value": "inactive"}, {"measurement": "Potency", "setting": "[4]", "value": "inactive"}, {"measurement": "Potency", "setting": "[5]", "value": "inactive"}]}, {"smiles": "CNc1nc(Nc2cnn([C@H]3CCN(C4COC4)C[C@@H]3F)c2Cl)ncc1C(F)(F)F", "values": [{"measurement": "Potency", "setting": "[1]", "value": "inactive"}, {"measurement": "Potency", "setting": "[2]", "value": "inactive"}, {"measurement": "Potency", "setting": "[3]", "value": "inactive"}, {"measurement": "Potency", "setting": "[4]", "value": "inactive"}, {"measurement": "Potency", "setting": "[5]", "value": "inactive"}]}, {"smiles": "CCOc1cc2ncc(C#N)c(Nc3ccc(OCc4ccccn4)c(Cl)c3)c2cc1NC(=O)/C=C/CN(C)C", "values": [{"measurement": "Potency", "setting": "[1]", "value": "inactive"}, {"measurement": "Potency", "setting": "[2]", "value": "inactive"}, {"measurement": "Potency", "setting": "[5]", "value": "inactive"}]}]}
